This is a sample that favours compounds with a hit; in the whole collection about 4.8% have one here.
15-hLO inh = inhibitors of human 15-lipoxygenase (ALOX15). AID 887. purified 15hLO-1, xylenol orange hydroperoxide absorbance. 74,000 tested, 1.4% active. Potency, µM (doses to about 57.1 µM), without a hit: top-dose activity change, negative = inhibition, usual class: inhibitors. P16050; further: on the % scale 0 is the no-effect control and ±100 the full control effect; nearly all actives have a fitted effect of over 55% in size
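Inhibition is scored from a chromogenic endpoint. After 15 min enzyme-compound contact, arachidonic acid (50 uM final) reacts 6 min with 40 nM 15hLO-1 at room temperature, then Fe-XO reagent is added for 30 min and absorbance ratio recorded.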
Caspase-1 inhib = blocks human caspase-1 allosterically or competitively; AID 900; 75,000 tested, 0.03% active; Potency, µM (series often up to 57.5 µM), without a hit: top-dose activity change, negative = inhibition, usual class: inhibitors; Caspase-1 enzyme, Ac-WEHD-AFC fluorogenic rate; P29466;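 further: plate controls were vehicle for no effect and no substrate for full effect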
TSHR agonist = TSH receptor (human) agonism; HEK293-CNG-TSHR cells (CNG channel as cAMP sensor), membrane potential dye, cAMP; 73,000 tested, 0.48% active; AID 926; Potency, µM (top dose mostly 57.1 µM), for inactives: top-dose activation, usual class: activators; active means well fitted activation curve with a large enough effect in the main read-out, with a control signal flat, not every such curve was filed as active; inconclusive means small, poorly fitted or top-dose-only effect, or a change in a side signal; inactive means no such curve, though single readings can be large or run the other way; % of control where 0% means no effect;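 further: the control signal comes from parental cells without the receptor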
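HEK 293 cells stably expressing TSHR and a cAMP-gated CNG channel; parental CNG-only cells as counterscreen. Cells preloaded 60 min with membrane potential dye plus 100 uM RO 20-1724, then compound 30 min; fluorescence read at 590 nm.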
HEK293 cAMP ctrl = counter-screen for TSHR agonists: cAMP increase in parental HEK293; AID 938; parental HEK293 CNG cAMP sensor, membrane potential fluorescence; Potency, µM (highest dose often 57.1 µM), for the others: at the top dose activation, most hits filed as activators; 73,000 tested, 2.5% active; further: % of control where 0% means no effect; nearly all actives have a fitted effect of over 55% in size
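Parental HEK 293 cells stably expressing a modified CNG channel (no TSHR) report cAMP rise as membrane depolarization. Membrane potential dye with 100 uM RO 20-1724 was loaded for 60 min at room temperature, then compound added for 30 min; fluorescence read at 590 nm.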
ERK AVP inh = blocks ERK signaling stimulated by vasopressin | HEK293-V1b, vasopressin-stimulated pERK AlphaScreen | Potency, µM (top dose mostly 57.5 µM), for the others: top-dose activity, negative = inhibition, hits mostly inhibitors | 72,000 tested, 0.99% active; further: on the % scale 0 is the no-effect control and ±100 the full control effect; nearly all actives have a fitted effect of over 55% in size
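HEK293 cells stably expressing V1b receptor, preincubated 30 min at 37 °C with compound, then stimulated 5 min with 25 nM vasopressin. Phospho-ERK by AlphaScreen SureFire after 5 h RT; normalized to DMSO and vasopressin; AC50 by Hill fit.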
Caspase-7 inhib = caspase-7 (human) inhibition, allosteric or competitive. AID 889. 75,000 tested, 0.02% active. Potency, µM (titrated, usually from 57.5 µM), without a hit: at the highest dose activity change, negative = inhibition, most hits filed as inhibitors. P55210. recombinant caspase-7, Ac-DEVD-AFC fluorescence rate; active means well fitted inhibition curve with a large enough effect in the main read-out, with a control signal flat, not every such curve was filed as active; inconclusive means small, poorly fitted or top-dose-only effect, or a change in a side signal; further: % of control where 0% means no effect
Active calls of the source: *; u = inconclusive; x = not tested or not shown; [ ] = dose if it differs, or a comment. Unless noted, the call rests on the fitted dose curve; in most records, active means well fitted curve in the direction sought with a large enough effect; inconclusive means small, poorly fitted or top-dose-only effect, or another doubt; inactive means no such curve, though single readings can be large; an effect the other way counts as inactive or inconclusive. Potency means the concentration at half of the fitted maximal effect.

SMILES	15-hLO inh	Caspase-1 inhib	TSHR agonist	HEK293 cAMP ctrl	ERK AVP inh	Caspase-7 inhib
COc1ccc(C(=O)N2CCC3(CCCN(C(=O)Nc4cccc(C#N)c4)C3)CC2)cc1	1.4%	-1.9%	25.1µM*	11.1%	-18.8%	-2.0%
c1cncc(CNc2ncncc2-c2ccoc2)c1	u	-8.0%	3.6%	9.0%	-19.7%	-13.1%
Cc1cc2ccc(OC(=O)c3ccc(N=C(N)N)cc3)cc2oc1=O	u	-0.6%[11.5 µM]	-0.7%[11.4 µM]	-6.3%[11.4 µM]	1.8%[11.5 µM]	0.1%[11.5 µM]
c1ccc2c(c1)nnn2Cc1nnc2sc(-c3ccc4c(c3)OCCO4)nn12	12.6µM*	-0.1%	25.3%	9.8%	-5.2%	-0.5%
CCOc1cc(C(=O)NC(C)c2ccncc2)cc(OCC)c1OCC (stereo not given)	2.0%	-2.0%	-4.3%	-1.2%	-1.8%	-0.3%
C=CCOn1c(=O)c(=O)n(OCc2ccccc2)c2ccccc21	u	0.8%	14.9%	19.1%	13.7%	-2.1%
CC(=O)O[C@]1(C)CC[C@]23CC1C(C)(C)C2CC[C@@H]3C (stereo not given in full)	25.1µM*	1.9%	x	x	16.1%	1.3%
CC(C)(C)c1ccc(O)c(O)c1	3.98µM*	-1.4%	-5.0%	-7.0%	-3.3%	0.5%
CC(=O)C1=C(C)NC(SCC(=O)c2ccc(F)cc2)=C(C#N)C1c1ccco1 (stereo not given)	20µM*	x	-7.0%	8.2%	-3.8%	u
Cc1cccc(-c2noc(CN(C(=O)c3ccc4c(c3)OCO4)C(C)C)n2)c1	-26.0%	-0.6%	u	31.6µM*	-3.0%	-4.7%
COc1cc(C(Nc2ccccn2)c2ccc3ccc(C)nc3c2O)cc(OC)c1O (stereo not given)	12.6µM*	u	3.4%	11.2%	26.1%	-23.9%
CCn1c(=O)n(CC(=O)NC2CCCC(C)C2C)c(=O)c2ccccc21 (stereo not given)	-0.5%	0.9%	u	25.1µM*	-11.0%	-0.8%
CC(=O)OCCN(Cc1ccccc1)Cc1ccc2c(c1)OCO2	0.3%	-1.9%	25.1µM*	28.8%	-28.5%	-1.8%
COCCCN1C(=O)c2ccccc2C1C(=O)NC1CCCCCC1 (stereo not given)	1.9%	-0.5%	u	u	15.7%	1.2%
CNCC[C@H](Oc1ccccc1OC)c1ccccc1	-28.3%[25.6 µM]	-0.9%	u	20.0%[25.6 µM]	20.8%	1.4%
CC(=O)O[C@H]1CC[C@]2(C)C(=CC[C@H]3[C@H]4C[C@H]5O[C@]6(CC[C@H](C)CN6)[C@H](C)[C@@H]5[C@]4(C)CC[C@@H]32)C1	13.2%[11.4 µM]	0.0%[11.5 µM]	4.5%[11.4 µM]	-8.3%[11.4 µM]	13.0%[11.5 µM]	0.6%[11.5 µM]
CCCC(=O)N(c1ccc2oc(=O)sc2c1)S(=O)(=O)c1ccccc1	25.1µM*	0.1%	-5.7%	-12.0%	-26.6%	-0.2%
c1ccc(-c2cccc(N3CC[C@@]4(CCCNC4)C3)c2)cc1	-18.4%	-1.8%	-6.8%	4.9%	-29.0%	-3.2%
COC1(C)CCC2OC2(C)CCC2C1CC2(C)C (stereo not given)	-11.9%	2.4%	x	x	19.6%	0.4%
Cc1c(/N=C/c2ccco2)n(Cc2ccccc2)c2ccccc12	u	-3.5%	u	u	12.6µM*	-2.3%
C#C[C@@]1(O)CC[C@H]2[C@H]3CCC4=Cc5oncc5C[C@]4(C)[C@@H]3CC[C@@]21C	x	x	28.8%	6.7%	x	x
COC(=O)COc1ccc(S(=O)(=O)NCCC2=CCCCC2)cc1	-6.0%	4.0%	2.4%	12.0%	15.7%	-1.1%
Nc1ccccc1C(=O)CC(N)C(=O)O (stereo not given)	-3.2%[25.6 µM]	0.1%	x	x	6.6%	0.3%
Cc1cc(N2CCN(C(=O)c3ccco3)CC2)n2nc(-c3cccc(Cl)c3)cc2n1	-5.1%	-0.6%	u	u	25.1µM*	-2.0%
O=C(Oc1ccc2c(c1)OCO2)c1cc2c(s1)CCC2	20µM*	-4.5%	1.9%	-2.2%	-11.9%	-13.2%
CCn1c(SCc2ccc(C#N)cc2)nnc1-c1ccc(S(=O)(=O)N2CCCCC2)cc1	u	-5.0%	3.5%	20.0%	25.1µM*	-5.4%
